Compound activity (PubChem BioAssay)
Only some compounds are listed: those with a hit (about 19% of all), similar ones and a draw of the others.
TDP1 cell noCPT: qHTS for Inhibitors of human tyrosyl-DNA phosphodiesterase 1 (TDP1): qHTS in cells in absence of CPT; AID 686978, 2013; Potency, µM (top dose mostly 46.2 µM), inactives show top-dose activity change, negative = growth inhibition, usual class: inhibitors; 420,000 tested, 15% active; DT40 Tdp1-/- hTDP1 cells, no CPT, ATP luminescence, 48 h; also: potency is read from the fitted curve at half-maximal effect; nearly all actives have a fitted effect of over 55% in size
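A cellular qHTS used chicken DT40 cells lacking endogenous Tdp1 but carrying stably transfected human TDP1. Compounds were applied without camptothecin, and cell growth kinetics were judged by ATP-dependent luminescence after ≥48 hr.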
TDP1 cell CPT: growth inhibition of DT40 Tdp1-/-;hTDP1 cells with camptothecin (screen for TDP1 inhibitors); 420,000 tested, 12% active; AID 686979; Potency, µM (series often up to 46.2 µM), without a hit: top-dose activity change, negative = growth inhibition, usual class: inhibitors; chicken DT40 Tdp1-/-;hTDP1 cells + 20 nM CPT, ATP luminescence, 48 h; also: potency is read from the fitted curve at half-maximal effect; nearly all actives have a fitted effect of over 55% in size
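Chicken DT40 Tdp1-/- cells complemented with human TDP1, 400 cells/well, exposed to compounds plus 20 nM camptothecin for at least 48 h at 37 C; viability read as ATP content by CellTiter-Glo luminescence.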
IL-1B inflam inh: inflammasome signaling inhibition, IL-1 beta readout; THP-1 LPS/ATP IL-1B secretion, AlphaLISA, 16 h; hits give low values; activity change, % at 57.5 µM; 360,000 tested, 4.7% active; in the data active = activity change below about -50%; inconclusive = mostly about -30% to -49%
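THP-1 cells pretreated 1 hr with compounds (up to 57.5 uM final), then stimulated with LPS (250 ng/mL final) plus ATP (1.25 mM final); secreted IL-1B measured by AlphaLISA after 16 hr, decreased signal indicating inhibition.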
HT1080 IDH1KD tx: HT-1080 IDH1 knockdown cell toxicity (counter line) | HT-1080 IDH1 knockdown viability, ATP luminescence, 48 h | Potency, µM (highest dose often 46.1 µM), for the others: at the highest dose activity, negative = toxicity, actives largely listed as cytotoxic | 360,000 tested, 2% active;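 also: potency is read from the fitted curve at half-maximal effect; 0% = DMSO wells and -100% = cell-free medium wells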
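Cytotoxicity counter-line: IDH1KD HT-1080, 48 h, CellTiter-Glo. Curves classed by r2, magnitude and activity.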
HT1080-NT tox: kills 2HG-producing HT-1080-NT fibrosarcoma cells; HT-1080-NT fibrosarcoma viability, CellTiter-Glo ATP luminescence, 48 h; 360,000 tested, 1.6% active; AID 686970; Potency, µM (titrated, usually from 46.1 µM), for inactives: top-dose activity, negative = less viability, hits mostly cytotoxic;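 also: NT is the 2HG producing partner of a matched IDH1 knockdown line; potency is read from the fitted curve at half-maximal effect; 0% = DMSO-treated cells and -100% = media-only wells without cells; nearly all actives have a fitted effect of over 55% in size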
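Viability of the 2HG-overproducing fibrosarcoma line after 48 hours of compound exposure at 37 degrees C was determined by luminescence with CellTiter-Glo, and concentration-effect curves were then fitted and categorized.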
Numbers without * were called inactive; ? = inconclusive; . = no result shown; [ ] = dose if it differs, or a comment. Unless noted, calls follow the shape of the dose curve; as a rule, active = well fitted curve in the direction sought with a large enough effect; inconclusive = small, poorly fitted or top-dose-only effect, or another doubt; inactive = no such curve, though single readings can be large; an effect the other way counts as inactive or inconclusive. Unless noted, % is scaled to controls: 0 for no effect and ±100 for the full control effect.

SMILES | TDP1 cell noCPT | TDP1 cell CPT | IL-1B inflam inh | HT1080 IDH1KD tx | HT1080-NT tox
COCCNc1nc(-c2cc(F)ccc2C)c2sc(-c3ccccc3)cc2n1 | 15µM* | 26µM* | -82* | -17% | -16%
COC(=O)[C@@]12C[C@@H](CC(=O)N3CCOCC3)C(=O)N(Cc3ccc4c(c3)OCO4)C1=CCC(C)(C)C2 | -29% | ? | -21 | -15% | -12%
CSc1cccc(NC(=O)OC2CCCCCCCCCCC2)c1 | 21µM* | ? | -7 | 11% | 5%
CCN1C(=O)[C@H]2[C@@H](c3ccc(-c4ccc(Cl)c(Cl)c4)c(OC)c3)N[C@@](C)(C(=O)OC)[C@H]2C1=O | 6.5µM* | 4.6µM* | -17 | 2% | -5%
Cc1ccc(C2NC(=O)c3n[nH]c(-c4cccs4)c32)cc1 (stereo not given) | 18µM* | ? | . | . | .
O=C(Nc1ccc(CN2CCOCC2)cc1)c1ccc(N2CCCC2)c([N+](=O)[O-])c1 | ? | ? | -72* | 1% | 1%
O=S(=O)(c1ccc(NC(=S)NCc2cccnc2)cc1)N1CCCCC1 | 6.5µM* | 8.2µM* | 13 | 10µM* | ?
CC(C)C[C@@H](CN1CCC[C@H]1CN1C(=O)C(=O)NC[C@@H]1Cc1ccccc1)N1C[C@H](Cc2ccc(O)cc2)N(CC2CCCCC2)C(=O)C1=O | ? | ? | -19 | ? | ?
Cc1cc(Sc2ncnc(N)c2[N+](=O)[O-])ncn1 | 0.92µM* | 0.29µM* | -100* | 7.3µM* | 13µM*
C/C=C/C(=O)OCC(=O)Nc1cc(-c2cc(C)c(C)cc2C)nn1-c1ccccc1 | -20% | -26% | 0 | -5% | -8%
Nc1ccc(N2CCN(C(=O)c3cccs3)CC2)cc1 | 15µM* | ? | -4 | -1% | -1%
CCOP(=O)(OCC)c1nc(-c2ccccc2Cl)oc1N1CCOCC1 | -15% | 4% | 6 | 13% | ?
O=S(=O)(Nc1ccccc1N1CCOCC1)c1ccc(Cl)cc1 | -14% | ? | 53 | 11% | -7%
CC(Sc1ccc(S(=O)(=O)N2CCOCC2)cn1)c1ccccc1Cl (stereo not given) | 29µM* | ? | -3 | -12% | -17%
COc1ccccc1NC(=O)CNC(c1ccccc1)c1ccccc1 | ? | ? | 7 | -2% | -1%
CCc1ccc(/C=C2\SC(=S)N(CCCC(=O)NC3=NCCS3)C2=O)cc1 | -2% | 9% | 2 | 0% | -4%
CCC1SC2=NC(C)=C(C(=O)OC)C(c3cccs3)N2C1=O (stereo not given) | -14% | -19% | -1 | 3% | 5%
Cc1cccc(-c2nc(CCNC(=O)c3ccco3)cs2)c1 | ? | ? | ? | -20% | -16%
COC(=O)c1ccccc1NC(=O)Cn1c(=O)n(CCCC(=O)NCCc2ccc(OC)c(OC)c2)c(=O)c2ccccc21 | -8% | -6% | . | . | .
CC(C)N(C(=O)CSc1ccc(S(=O)(=O)N2CCCCC2)cn1)c1ccccc1 | 15µM* | ? | -25 | -2% | 0%
C[C@H](CO)N1C[C@H](C)[C@@H](CN(C)S(=O)(=O)c2ccc(F)cc2)Oc2c(NS(=O)(=O)c3ccc(F)cc3)cccc2C1=O | -29% | ? | -23 | -4% | 0%
CCOc1ccc(C(=O)NCc2ccco2)cc1Cl | -27% | -15% | -27 | -10% | 3%
O=C(CCNC(=O)c1ccccc1)NCCc1ccc(Cl)cc1 | -12% | -25% | 2 | -1% | -2%
COc1ccc(C(C#N)=Cc2ccc(N(C)CCC#N)cc2)cc1 | 26µM* | 23µM* | -5 | ? | -21%
C/C(=N\NC(=O)c1c(Cl)cnn1C)c1ccc(NC(=O)c2ccc(Br)o2)cc1 | -17% | ? | 22 | -1% | -10%
SMILES | TDP1 cell noCPT | TDP1 cell CPT | IL-1B inflam inh | HT1080 IDH1KD tx | HT1080-NT tox
COc1ccc(NC(=S)NNC(=O)COc2ccc(Cl)cc2Cl)cc1 | 21µM* | ? | 16 | -7% | 1%
CCc1nc2c(OCc3cccc(OC)c3)cccn2c1N(C)C(=O)c1ccccc1F | ? | ? | -14 | -18% | -8%
COc1ccccc1C(=O)NC(CCSC)C(=O)NNC(=O)c1ccncc1 (stereo not given) | 4% | 0% | 9 | 1% | -2%
COc1ccc(CNC(=O)Cn2ccc3cc(S(=O)(=O)N4CCCC4)ccc32)c(OC)c1 | ? | -29% | . | . | .
OC(c1ccccc1)(c1nc(-c2cccc(F)c2)cs1)C(F)(F)F (stereo not given) | ? | ? | 3 | ? | 18µM*
COc1cccc(Cn2c(=O)c(-c3ccc(Cl)cc3)nc3cnc(N(C)C)nc32)c1 | 18% | 7% | . | . | .
COc1cc2c(cc1OC)/C(=C/C(=O)c1cccc([N+](=O)[O-])c1)NCC2 | ? | ? | -60* | -11% | 1%
O=C(N/N=C(\CC(=O)c1cccs1)C(F)(F)F)c1cccnc1 | 23µM* | ? | 37 | -26% | -12%
C(=N\Nc1nc(Nc2ccccc2)nc(Nc2ccccc2)n1)/c1cccnc1 | 10µM* | 16µM* | -13 | -24% | -28%
COc1ccc(N2CCN(CCNC(=O)Nc3ccc(Cl)cc3)CC2)cc1 | ? | ? | -26 | ? | 0%[9.24 µM]
COc1ccc(NC(=O)c2nnn(CC(=O)Nc3ccc4c(c3)OCO4)c2N)cc1OC | 4% | 9% | 2 | ? | ?
CCOC(=O)c1ccc(NC(=O)CC2COc3ccccc3O2)cc1 (stereo not given) | 1µM* | 3% | 3 | -2% | -8%
Cc1ccccc1C(=NCCCN(C)C)c1ccccc1C | -27% | 5% | -20 | -4% | -3%
CN1/C(=C/C=C(C#N)C#N)C(C)(C)c2ccccc21 | 1% | -21% | 14 | 3% | 8%
CCCn1c(COc2ccccc2)nc2ccccc21 | ? | ? | ? | -15% | -16%
COc1cccc(/C=C/C(=O)c2ccc(NS(=O)(=O)c3ccc(C)cc3)cc2)c1 | 21µM* | 18µM* | -99* | ? | ?
CCOC(=O)CC(=O)CSc1nc2ccc(OC)cc2cc1C | -21% | -4% | -5 | 22% | 10%
COC(=O)N/N=C/c1cc(Cl)c(OCc2ccccc2F)c(OC)c1 | 23µM* | ? | -4 | -27% | -29%
Cc1ccc(Cn2c(C)c(C(=O)NCc3ccc4c(c3)OCO4)sc2=O)cc1 | -29% | ? | ? | 0% | -17%
COc1cccc(/C=N/NC(=O)c2c(-c3ccccc3)noc2C)c1OC | -3% | -10% | 8 | -9% | -2%
